# Data as given in ChEMBL document CHEMBL4513216, “Probing the Open Global Health Chemical Diversity Library for Multistage-Active Starting Points for Next-Generation Antimalarials” (ACS Infect Dis, 2020).
# Out of some 69,000 compounds screened, about 8,600 (12%) showed an effect of 50% or more. This excerpt belongs to a sample that is enriched for strong results.
# Tested on: Plasmodium berghei
# Experiment: Screen against P. berghei liver stage (PbLuc), transformed with Luciferase, at 10uM
# Type: functional, HepG2
# Conditions: tested at 10 uM
row,SMILES,INHIBITION [%]
1,O=S(=O)(NCC1CCN(CCN2CCOCC2)C1)c1ccccc1F (centres undefined),47.1
2,CC(C)[C@H](Nc1cc(-c2ccncc2)nc2ccnn12)C(N)=O,25.5
3,CC[C@H]1CN(C(=O)c2cnc(N3CCN(C)CC3)nc2C)CC[C@@]1(C)O,1.93
4,Cc1ccc(CN2Cc3c(C(=O)N4CCCC4)nn(C)c3C2)s1,-30.6
5,COc1ccc(CN2C[C@@H]3OCCN(c4ncccn4)[C@@H]3C2)cc1,32.4
6,COCCn1cc(NC(=O)NCC(c2cccc(F)c2)N(C)C)cn1 (centres undefined),49.7
7,COc1ccc(CNC(C)c2ccc(Cl)c(Cl)c2)c(OC)c1OC (centres undefined),70.5
8,COc1cc(C(=O)NS(=O)(=O)c2cncc(Br)c2)cc(OC)c1C,-4.68
9,Cc1ccc(N2CCCC3(COCCN(c4nccs4)C3)C2)nn1 (centres undefined),-8.19
10,COCCN(Cc1ccoc1)C(=O)c1ccccc1Cl,-33.2
11,Cn1cnc(S(=O)(=O)N2CCCC2c2ccnc3nccn23)c1 (centres undefined),23.84
12,Fc1ccc(NCc2ncc[nH]2)cc1Br,58.1
13,CCCC(=O)NCCCn1ncc2c(C)cccc21,2.69
14,COc1c(C2CCCN2C(=O)c2c(C)noc2C)c(C)nn1C (centres undefined),19.4
15,CSc1ccc(CNC(=O)NCC(O)c2cccc(F)c2)cc1 (centres undefined),19.6
16,O=C(CCn1cccn1)NCC(c1cccs1)N1CCOCC1 (centres undefined),56.1
17,COc1cccc(CN(C)C(=O)CN2CCN(c3nccn3C)CC2)c1,-20.6
18,O=C1Nc2ccccc2/C1=C1\CCCCCN1,-2.09
19,c1ccc(-c2nnc(CNCCn3cccn3)o2)cc1,32.6
20,Cc1cc(C)n(CCCN(C)c2cc(N(C)C)ncn2)n1,28.2
21,Cc1noc(C)c1CC(=O)N1CCC(Nc2cccnn2)CC1,17.883
22,CN1C(=O)COc2ccc(NC(=O)CCc3nc4cccnc4[nH]3)cc21,39.7

row,SMILES,INHIBITION [%]
1,Cc1nc(-c2ncc(C(=O)NCCNc3ncccc3C)c(O)n2)cs1,50.3
2,CC(=O)N1CCN(C(=O)c2csc(-c3ccc(C)cc3C)n2)CC1,17
3,CCc1ccc(C(=O)N2CC[C@](C)(O)C(C)(C)C2)[nH]1,-10.6
4,CCN(C(=O)Cn1cc(Cl)cn1)c1ccccc1,4.81
5,Cc1ncsc1-c1cc(C(=O)NCCO)ccn1,42.6
6,Cc1nccc(N(C)Cc2ncc(-c3ccccc3C(=O)O)s2)n1,1.635
7,CC(CNC(=O)c1ccc(F)cc1Cl)N1CCCC1 (centres undefined),35.6
8,Cc1cnc(CNC(=O)CCCn2cnc3ccccc3c2=O)cn1,34.6
9,Cc1ccccc1CN(C)C(=O)CN1CCCCC1Cn1cncn1 (centres undefined),81.2
10,COc1ccccc1OCC(=O)NCC(C)(O)c1ccccc1 (centres undefined),9.79
11,O=C(c1cccnc1)N1CCC(Oc2cccc(C(F)(F)F)c2)CC1,27.6
12,CN1CCCC1c1ccnc(-c2ccccn2)n1 (centres undefined),-5.8
13,CN1C[C@@H](COCC2CC2)[C@H]2CCN(Cc3ccco3)CC[C@H]2C1=O,46.7
14,Cc1cc(=O)n2nc(-c3cccs3)nc2n1CC(=O)NC(C)C,67.3
15,Cc1ccc(N2CC[C@@H]3O[C@@H](COCc4cccnc4)CC[C@@H]32)nn1,4.02
16,Cc1occc1CNC(=O)NCCN(C)C1CCCC1,16.8
17,Cc1nc(N)cc(N2CCCC(COc3cccc(F)c3)C2)n1 (centres undefined),73.8
18,CS(=O)(=O)N1CC[C@@H]2O[C@@H](COCC(=O)N3CCCC3)CC[C@@H]21,1.9
19,COc1cc(CNCCC(N)=O)c2c(c1)CC(C)O2 (centres undefined),49.4
20,Cc1c(C(=O)O)sc2nc(C(F)(F)F)ccc12,-11.9
21,Cc1cc(C(=O)N2CCc3c(CN(C)C)nn(C)c3C2)[nH]n1,13.7
22,Cn1nc2c(cc1=O)CN(CCN1CCCC1=O)CC2,-7.35

row,SMILES,INHIBITION [%]
1,O=C1NCCCc2[nH]c(C3CCCN(C(=O)C4CC4)C3)nc21 (centres undefined),26.8
2,CN(C)CCN1CCc2c(nnn2C)C1COCc1ccccc1 (centres undefined),-4.98
3,CS(=O)(=O)N1CCCC12CCN(Cc1nccs1)CC2,28.2
4,Cc1nc(CCNC(Cc2ccncc2)C(F)(F)F)cs1 (centres undefined),59.3
5,Cc1nc(CN2C(=O)COC3(CCN(Cc4nccs4)CC3)C2C)cs1 (centres undefined),15.1
6,COCCN(Cc1sccc1C)C(=O)COc1cccnc1,-32.6
7,CCc1cc(N2CCC3(CCCNC3=O)C2)nc(N2CCOCC2)n1 (centres undefined),70.3
8,Cc1cc(C)c(CNC(=O)NCc2ccc3c(c2)OCCO3)c(=O)[nH]1,-54.6
9,CC(C)CCn1ccc(NC(=O)N2CCCC2CN2CCOCC2)n1 (centres undefined),-0.551
10,O[C@@]1(CNCC2(Cn3cccn3)CC2)CCCN2CCCC[C@@H]21,1.56
11,CSc1ncccc1C(=O)N1C[C@@H]2CC[C@H]1CN(CC(=O)N(C)C)C2,22.8
12,CCN1CCN(C)C(=O)C12CCN(Cc1cccc(C)c1)CC2,39.5
13,C[C@@H]1CN(Cc2cccc(F)c2)C[C@]12CCN(Cc1cccnc1)C2=O,-13.4
14,CC(C(=O)NCc1ccc(N2CCCCCC2)nc1)n1cncn1 (centres undefined),31.2
15,O=C(NCc1ccccn1)[C@H]1COC[C@H]2CN(Cc3ccoc3)C[C@H]21,31.8
16,COCc1ncc(CN2CCC3(CCC(=O)N(CC(C)O)C3)CC2)cn1 (centres undefined),55.2
17,Cc1cc(-c2cnc(N3CCCC(C)C3)nc2C(C)C)on1 (centres undefined),26.3
18,CCN(C)CC(=O)N1CCCC(c2nnc(CN3CCOCC3)n2C)C1 (centres undefined),55.7
19,O=C(NC1CCC(O)CC1)c1cnc2c(cnn2C2CCCC2)c1 (centres undefined),11.3
20,Cc1nnc(C(C)N2CCN(Cc3ccc(C(F)(F)F)cc3)CC2)o1 (centres undefined),-43.5
21,CCCS(=O)(=O)N1CCC(NC(=O)c2cc3ccccc3s2)CC1,67.1
22,COc1c(C)cnc(CN2CCCC(c3noc(C4CC4)n3)C2)c1C (centres undefined),17.1

row,SMILES,INHIBITION [%]
1,CCN1CCC2(CC1)CC(NC(=O)c1ccnnc1)c1ccccc12 (centres undefined),-9.42
2,CC(C)c1nc(CN(CC(N)=O)C(C)C)cs1,31.8
3,O=C(c1cccc2ccnn12)N1CCC[C@H]1CN1CCCC1,19.8
4,Cc1ccc(CN2CC[C@H]3CO[C@H](CN4CCN(C)CC4)[C@H]3C2)o1,45.7
5,COc1cc(CNCc2ccnc(N3CCCC3)c2)cc(OC)c1,59.6
6,OCC1CCC2(CC1)CN(Cc1ccsc1)Cc1ccccc1O2 (centres undefined),51.5
7,O=C(CSc1nnc(N2CCOCC2)s1)NCc1cccs1,-21.5
8,Cc1c(-c2cc(-c3cnn(C)c3C)n(CC(=O)NC3CC3)n2)cnn1C,45.4
9,CN(C)C(=O)CN1C[C@H]2CC[C@@H](C1)N(Cc1c(F)cccc1Cl)C2,29.8
10,CCOc1cccc(C2CC(=O)NCc3nc(N4CCCC4)sc32)c1 (centres undefined),56.5
11,Cc1nccn1-c1ccc(C(C)NCCC(C)C)cc1 (centres undefined),62.8
12,O=C(CCc1ccccc1)NCC1CCN(Cc2ccccc2)CC1,54.2
13,CN(C)CCN1C(=O)CCC12CCN(C(=O)c1cccnc1)CC2,13.2
14,CCCS(=O)(=O)NC1CCc2c(ccc(=O)n2CC2CC2)C1 (centres undefined),43.9
15,CCc1ccc(NC(=O)CC2Cn3ncnc3NC2=O)cc1 (centres undefined),-4.76
16,COCCN1CCC2(CC1)CN(C(=O)c1ccco1)CCO2,51.9
17,COc1ccc(C)cc1C(=O)NC1(C#N)CCOCC1,42.1
18,COc1ccc(C(=O)N2Cc3cc(C)ccc3OCC2CN(C)C)cc1 (centres undefined),66.5
19,Cn1cc(-n2cc3nc(N4CCOCC4)[nH]cc-3c2=O)cn1,-38.7
20,Cc1nc(NC2CCCC2)cc(C2CCN2c2ncccn2)n1 (centres undefined),26.7
21,Cc1nc(C2CCCN(C(=O)c3cc(C)sc3C)C2)no1 (centres undefined),81.2
22,O=C(CCCNc1ncccn1)N1CCCC(n2ccnc2)C1 (centres undefined),-17.6

row,SMILES,INHIBITION [%]
1,CCO[C@H]1C[C@@H](O)C12CCN(C1CCN(c3ccccc3)CC1)CC2,25.8
2,CS(=O)(=O)NCC1CCCN(C(=O)Nc2ccccc2Cl)C1 (centres undefined),9.48
3,CCS(=O)(=O)CCN1CCN(C(C)c2cccnc2)CC1 (centres undefined),24.2
4,CC(Cc1c(F)cccc1F)NC(=O)NCc1ncnn1C (centres undefined),51.4
5,Cc1noc(C)c1Cc1nc(C2CC2)no1,14.6
6,O=C(NCCN1CCOCC1)C(OC1CCCC1)c1ccccc1 (centres undefined),69.5
7,Cc1nc(C2CCN(C(=O)c3cscn3)CC2)c2sccn12,17.4
8,CN(Cc1ccccn1)C1CCC[C@@H]2CN(CC3CC3)C[C@H]12 (some centres undefined),22.2
9,Cc1ccc(CN(CCCN2CCOCC2)Cc2[nH]cnc2C)o1,-18.9
10,CCCn1cc(-c2cc(-c3ccoc3)c(C#N)c(N)n2)c(C)n1,-24
11,COCCNC(=O)c1cc(OC)c2ccoc2c1,27.7
12,COCc1noc(-c2ccc(N3CCCCC3COC)nc2)n1 (centres undefined),48.5
13,Cc1nnc(CNC(=O)CC2CCc3ccccc32)o1 (centres undefined),13
14,O=C(N[C@@H]1CN(Cc2cccs2)[C@@H]2CCCO[C@@H]21)c1cscn1,-17.1
15,CC(C)c1nnc2n1CCN(Cc1ccc3c(c1)OCO3)CC2,54.6
16,C[C@@H]1C[C@H](C(F)(F)F)n2nc(C3CCN(S(C)(=O)=O)CC3)cc2N1,1.5
17,CCN(C(=O)COc1nc(Cc2ccc(F)cc2)no1)C1CC1,-50.7
18,CCN(C)c1ncnc2c1CCN(C(=O)NCc1cccnc1)CC2,-75.9
19,N#Cc1ccc(CN2CCCN(C(=O)CCn3cncn3)CC2)cc1,-14.3
20,CN(Cc1noc2c1CCCC2)C(=O)Nc1ccc2oc(=O)n(C)c2c1,36.4
21,Cc1ccc(C(=O)N2CCCC(c3[nH]ncc3S(C)(=O)=O)C2)s1 (centres undefined),33.7
